In all, about 33,000 sequences were measured (“E-score (-0.5 to 0.5)”: median about -0.021, highest 2% from about 0.32 on). This excerpt belongs to a sample that is enriched for the highest values.
Each sequence was assayed against T1, Zap1 (UniProt P47043) (assay: PBM E-score (8-mer binding enrichment) (E-score (-0.5 to 0.5)); higher = stronger / more preferred TF binding). Settings: protein concentration: 200 nM; construct: GST-full length.
T1 sequence: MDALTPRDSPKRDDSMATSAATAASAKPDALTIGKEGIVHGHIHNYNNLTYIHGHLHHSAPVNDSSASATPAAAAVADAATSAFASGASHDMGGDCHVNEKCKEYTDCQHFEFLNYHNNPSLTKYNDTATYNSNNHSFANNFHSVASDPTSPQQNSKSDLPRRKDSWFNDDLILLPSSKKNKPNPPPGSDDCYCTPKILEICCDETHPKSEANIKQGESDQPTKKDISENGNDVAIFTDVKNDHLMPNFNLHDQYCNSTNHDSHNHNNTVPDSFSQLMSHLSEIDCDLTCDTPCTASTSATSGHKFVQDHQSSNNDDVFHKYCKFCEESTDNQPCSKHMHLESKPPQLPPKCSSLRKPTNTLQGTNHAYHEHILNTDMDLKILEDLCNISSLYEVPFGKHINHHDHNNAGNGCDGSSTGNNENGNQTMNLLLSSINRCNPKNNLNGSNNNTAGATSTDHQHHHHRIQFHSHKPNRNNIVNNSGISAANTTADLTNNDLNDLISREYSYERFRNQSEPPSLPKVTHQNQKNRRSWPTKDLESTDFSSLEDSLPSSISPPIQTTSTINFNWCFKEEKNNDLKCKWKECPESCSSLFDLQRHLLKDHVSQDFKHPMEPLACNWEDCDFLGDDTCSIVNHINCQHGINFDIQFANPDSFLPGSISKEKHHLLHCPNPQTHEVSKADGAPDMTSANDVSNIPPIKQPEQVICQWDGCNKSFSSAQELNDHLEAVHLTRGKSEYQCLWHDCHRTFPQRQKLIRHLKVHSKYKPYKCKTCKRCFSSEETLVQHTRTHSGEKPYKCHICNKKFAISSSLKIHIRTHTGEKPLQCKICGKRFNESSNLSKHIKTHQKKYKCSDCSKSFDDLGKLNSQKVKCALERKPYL
Method: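 Universal 'all 10-mer' protein binding microarrays (Agilent AMADID 015681) probed with GST-tagged S. cerevisiae TFs (full-length or DBD) made by in vitro transcription/translation (PURExpress), about 100-200 nM. Bound TF was detected with fluorescent anti-GST. Each ungapped 8-mer (which stands for itself and its reverse complement) is scored by the PBM enrichment score (E-score), a modified Wilcoxon-Mann-Whitney statistic from -0.5 to +0.5, computed with the Universal PBM Analysis Suite. Scale: above 0.35 generally sequence-specific binding.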

Sequence	PBM E-score
TGCATCAA	0.122
GAGTGCAA	0.0286
CCAGGCCG	-0.0809
CACCCTAA	0.369
AACGACCT	0.211
CCTTGGTC	0.0233
GTCCTTAA	0.268
AGTGGTCA	0.197
CGGTTAAC	0.232
ACACTTTC	-0.104
CAAGGGCA	-0.182
ACCTCGAT	0.245
AACCGCGC	0.24
AGGTATAA	0.317
AAAGGGCT	0.00434
GAAGGTGA	0.116
GACCTGAA	0.132
CTAGGTAA	0.0356
ACGACCCT	0.348
CAAGGGTC	0.355
CCGTTTGC	0.0589
AGGGGTCA	0.438
CAAAGGTC	0.314
CGGGGTAC	0.316
CGCCCAGC	-0.209

Sequence	PBM E-score
CTGGTCAC	0.148
GATGGTAA	0.171
CAAAACTC	0.0001
CTCCTTCA	-0.168
TCCTACCA	-0.13
AGGGTGAC	0.415
TACCTAAA	0.199
GACCTATA	0.295
ACCTTTCA	0.257
ACCCTAAA	0.416
GAAGATGA	0.0533
CTAACCGC	0.223
AGGTGGGC	-0.0375
CAATTCCG	-0.00437
TATCTAGA	0.151
ACCTTTAA	0.383
AGAGTACT	-0.144
CGGTTTCA	0.03
CGTAACCA	0.441
GTCTTAGA	0.0182
AACCCTAA	0.452
ATCATCGC	-0.0946
AGTAGCGG	-0.125
GCTATCGA	-0.0297
CGTCGCGA	0.00596

Sequence	PBM E-score
CCGGTTTC	0.0368
AGAAGCTA	-0.265
CCCCTTAG	0.107
CGTTCCCA	-0.125
CGGGTGTA	0.0123
ATTCTCTG	-0.159
ACCTAGGG	0.119
AGGGTTCG	0.0919
AAGGGTCT	0.136
AATAGGGG	0.0477
CAGTTATC	0.0632
ACCTGACT	0.143
CTATTCGA	-0.0524
AAGGTATC	0.255
CATCCTCC	-0.176
CGTTACTA	0.0809
GAAGCATC	-0.258
GGGGCCTA	-0.136
AGAACCTA	0.0497
AGCGTCTA	-0.214
GCATCCAA	-0.203
GGTAACTA	0.313
ATGGTATC	0.183
AGCCCTTG	-0.0802
CATAACAG	-0.0694

Sequence	PBM E-score
AGCCCCCT	-0.406
TGTAATAA	0.133
CAACCTAA	0.203
AAGGGTCA	0.439
AACTAACG	0.166
CTAGCTCC	-0.246
GGTTAAGA	0.364
CTAGGGTA	0.411
AACCGGTG	-0.0964
CGTCTCAC	-0.107
AGATAGCG	-0.163
CATCAGGA	0.0932
CCTCTCAC	-0.0256
CACTGGCG	-0.0169
TTATATAA	0.331
ATAGGTAC	0.36
ACATAGCC	-0.0651
CACTCTGG	-0.151
AAGGTTCC	0.317
CACCAAAA	0.235
ACCTTTAT	0.352
AGGGTCAC	0.417
CCCCCACC	-0.378
AAGGGTTC	0.339
CAGCATGG	-0.00544

Sequence	PBM E-score
GCCCTATA	-0.144
AATAACCT	0.454
CAGTATAA	0.197
CCGTACCC	0.275
AGGGGTAA	0.272
CTACGTAG	-0.0165
AGTACTGG	-0.141
AGTGCACG	-0.151
GTGTAACA	0.0444
CCGTGACG	-0.0247
CGTTAACC	0.294
CGGTTACA	0.411
CTGGTTAA	0.225
GGAGGCAA	-0.188
AGTTAACC	0.289
ATGGGCGG	-0.125
ACATAACG	0.0512
ACCTCTCT	0.0304
AAGGAGGA	-0.291
AGGCCACT	-0.13
CTCAGGCA	-0.158
GGTTAAAC	0.356
CATAGCTA	-0.113
AAGAGCAG	-0.247
GGCGACAC	-0.0969

Sequence	PBM E-score
ACCATTTC	0.126
CATCTTAA	-0.0359
CAGCTGTA	-0.203
GGAACCGA	-0.0122
ACAAGGGC	-0.137
GAGGTTCA	0.254
GGCACAGA	-0.267
AGATCGCT	-0.204
CAGTTAAG	0.0515
AACCTAAT	0.204
CGTTGGTC	-0.0765
AGTGCGAA	-0.172
ACGTCGCA	-0.0322
TACACAGA	0.0113
GTACTGTA	0.0704
CCTCAATA	0.0804
ACCCCTCT	0.174
CATCTTTC	-0.0278
CACAACCC	0.414
CGATAGAG	-0.236
CGGTACAG	0.12
ACAGGTTA	0.398
CCCTTATA	0.15
GGTTAACA	0.32
ATACTCTA	-0.0192

Sequence	PBM E-score
CGGTACAC	0.0303
ACGTAACC	0.411
CAAGTGAG	-0.196
AGTTACGA	0.226
CAGGTTAG	0.212
AAGGGCGC	0.0237
CTGTAACC	0.463
GAGGGTAA	0.264
AGGTTGCA	0.299
AAATAACC	0.42
ATGACCGC	0.302
ACCGCAAC	0.341
ATTGGTTA	0.402
ACTTAACC	0.287
CGAGGTCA	0.357
CGAGGTTA	0.455
GGGGTGAA	0.0494
ACTCCTTG	0.0145
AGGGTAGC	0.313
AACCTCTC	0.349
GGTACCAC	0.362
AATCGCGG	-0.0922
